# Screening data from PubChem.
# IL1B secr inh = inhibitors of inflammasome signaling (IL-1 beta secretion); THP-1 LPS/ATP IL-1B secretion, AlphaLISA, 16 h; stronger effect = lower value; activity change, % at 57.5 µM; AID 743279; hit rate 4.7% among 360,000; in the data active = activity change below about -50%; inconclusive = mostly about -30% to -49%
#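 THP-1 cells pretreated 1 hr with compounds (up to 57.5 uM final), then stimulated with LPS (250 ng/mL final) plus ATP (1.25 mM final); secreted IL-1B measured by AlphaLISA after 16 hr, decreased signal indicating inhibition.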
# DT40 TDP1 CPT = DT40-hTDP1 cell growth loss with CPT; chicken DT40 Tdp1-/-;hTDP1 cells + 20 nM CPT, ATP luminescence, 48 h; Potency, µM (series often up to 46.2 µM), for inactives: at the top dose activity change, negative = growth inhibition, actives largely listed as inhibitors; hit rate 12% among 420,000; AID 686979; also: potency is read from the fitted curve at half-maximal effect; nearly all actives have a fitted effect of over 55% in size
#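 Chicken DT40 Tdp1-/- cells complemented with human TDP1, 400 cells/well, exposed to compounds plus 20 nM camptothecin for at least 48 h at 37 C; viability read as ATP content by CellTiter-Glo luminescence.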
# HT1080 IDH1KD tx = HT-1080 IDH1 knockdown cell toxicity (counter line) | HT-1080 IDH1 knockdown viability, ATP luminescence, 48 h | Potency, µM (highest dose often 46.1 µM), for inactives: at the highest dose activity, negative = toxicity, actives largely listed as cytotoxic | hit rate 2% among 360,000;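 also: potency is read from the fitted curve at half-maximal effect; 0% = DMSO wells and -100% = cell-free medium wells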
#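 Cytotoxicity counter-line: IDH1KD HT-1080, 48 h, CellTiter-Glo. Curves classed by r2, magnitude and activity.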
# HT1080-NT tox = kills 2HG-producing HT-1080-NT fibrosarcoma cells; HT-1080-NT fibrosarcoma viability, CellTiter-Glo ATP luminescence, 48 h; Potency, µM (series often up to 46.1 µM), inactives show at the highest dose activity, negative = less viability, actives largely listed as cytotoxic; hit rate 1.6% among 360,000; AID 686970;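 also: NT is the 2HG producing partner of a matched IDH1 knockdown line; potency is read from the fitted curve at half-maximal effect; 0% = DMSO-treated cells and -100% = media-only wells without cells; nearly all actives have a fitted effect of over 55% in size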
#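 Read-out is CellTiter-Glo luminescence after 10 minutes at room temperature, following 48 hours' compound treatment of HT-1080-NT cells (750 cells/well, RPMI, 5% FBS, 37 degrees C).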
# ELG1 repair inh = inhibitors of ELG1-dependent DNA repair in HEK293T cells. HEK293T ELG1-luciferase reporter, luminescence, 16 h; DNA damage induced by 5-fluorouridine. Potency, µM (highest dose often 46.1 µM), without a hit: at the highest dose activity change, negative = inhibition, actives largely listed as inhibitors. hit rate 2.3% among 330,000. AID 504467; also: potency is read from the fitted curve at half-maximal effect; nearly all actives have a fitted effect of over 55% in size
#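 Overnight (16 hr) co-exposure of 2,000 cells/well to 5-fluorouridine and compound at 37 °C preceded detection. Luciferase was quantified via ONE-Glo luminescence; loss of signal denotes inhibition.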
# DT40 TDP1 no CPT = qHTS for Inhibitors of human tyrosyl-DNA phosphodiesterase 1 (TDP1): qHTS in cells in absence of CPT; DT40 Tdp1-/- hTDP1 cells, no CPT, ATP luminescence, 48 h; Potency, µM (titrated, usually from 46.2 µM), for the others: top-dose activity change, negative = growth inhibition, most hits filed as inhibitors; hit rate 15% among 420,000; also: potency is read from the fitted curve at half-maximal effect; nearly all actives have a fitted effect of over 55% in size
#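 Stably hTDP1-transfected Tdp1-null chicken DT40 cells were treated with library compounds minus camptothecin and grown for at least 48 hr at 37 °C, after which cellular ATP was quantified by luminescence.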
# The depositor's hits bear a star; i = inactive; ? = inconclusive; / = no result shown; [ ] = remark or other dose. A selection: hits, their analogues and other compounds. The true share with any hit is near 19%. Unless noted, calls follow the shape of the dose curve; as a rule, active = well fitted curve in the direction sought with a large enough effect; inconclusive = small, poorly fitted or top-dose-only effect, or another doubt; inactive = no such curve, though single readings can be large; an effect the other way counts as inactive or inconclusive. Unless noted, % is scaled to controls: 0 for no effect and ±100 for the full control effect.
SMILES,IL1B secr inh,DT40 TDP1 CPT,HT1080 IDH1KD tx,HT1080-NT tox,ELG1 repair inh,DT40 TDP1 no CPT
CCN(CC(=O)Nc1c(F)cccc1F)C(=O)COc1ccc2c(c1)CCC2,-12,-5%,11%,3%,8%,-8%
COc1ccc(C2(C)NC(=O)N(CC(=O)Nc3ccc(S(=O)(=O)N4CCCC4)cc3)C2=O)cc1 (stereo not drawn),34,-8%,2%,1%,-10%,-29%
CCOc1ccccc1N(C)C(=O)c1nn(-c2ccc(C)cc2)c(=O)c2c1c1ccccc1n2C,/,-6%,/,/,/,-13%
CN(CCC#N)C(=O)CSc1nnc(-c2c[nH]c3ccccc23)o1,-9,1%,5%,6%,17%,1%
Cc1ccc(N(CC(=O)NCc2ccco2)C(=O)CCC(=O)Nc2ccccn2)c(C)c1,0,-9%,0%,-1%,-5%,-21%
CN1CCc2nc(SCc3ccc(C(C)(C)C)cc3)c(C#N)cc2C1,-21,23µM*,11µM*,?,-12%,?
COc1ccc(NC(=O)CN(C)C(=O)c2cccc(S(=O)(=O)N3CCN(c4ccc(F)cc4)CC3)c2)cc1,?,13µM*,-12%,-1%,/,?
CCC(=O)n1nc(NCc2ccc(OC)c(OC)c2)nc1NCc1ccc(OC)c(OC)c1,-19,?,-13%,-16%,10µM*,?
O=C(/C=C/c1ccco1)NC(=S)Nc1cccc(-c2nc3ccccc3o2)c1,37,4.6µM*,5.8µM*,5.2µM*,?,3.3µM*
CCn1c(SCC(=O)N2CCOCC2)nnc1C(C)NC(=O)c1ccccc1 (stereo not drawn),-8,-2%,11%,-9%,12%,-3%
Cc1cc2oc(=O)cc(Cn3ncc(Cl)c(Cl)c3=O)c2cc1Cl,-101*,3.3µM*,3.3µM*,?,?,3.3µM*
CCC(CC)C(=O)c1c[nH]c(C(=O)NCc2ccccn2)c1,-59*,6%,1%,-1%,-3%,-16%
CCOC(=O)COc1cccc2c(=O)n(CC(=O)N3CCC(C)CC3)ccc12,-19,1%,-2%,7%,-1%,?
Cc1ccc(NC(=O)COCC(=O)Nc2ccc(F)cc2)cc1,50,18µM*,1%,12%,-11%,21µM*
CCCCNC(=O)C1(C)CCN1C(=O)c1ccc(C)c(F)c1 (stereo not drawn),36,-5%,?,16%,/,0%
CC(C)CCNC(=O)C(CC(C)C)N(Cc1ccc2c(c1)OCO2)C(=O)c1snc(C(N)=O)c1N (stereo not drawn),-57*,-20%,-16%,-8%,?,?
CC1=CC(=O)C=C(C)C1=NOC(=O)c1cccc([N+](=O)[O-])c1,-9,10µM*,-19%,0%,-16%,?
COc1cccc(/C=N/n2c(CO)nc3ccccc32)c1OC,-22,-9%,7%,10%,?,-30%
CCOc1ccc(C(C)=O)cc1CSc1nc(C)cc(C)n1,-19,?,-3%,5%,?,7%
Cc1cccc(Cn2cc3c(=O)n(CC(=O)Nc4cccc(C)c4C)nc-3c3cc(F)ccc32)c1,/,-2%,/,/,/,-25%
CCOC(=O)C1=C(N)Oc2cc(O)ccc2C1c1cccc([N+](=O)[O-])c1 (stereo not drawn),-97*,?,5.8µM*,7.3µM*,-13%,16µM*
